# Measurements published in the supplement of paper PMC3334620.
# In all, about 33,000 sequences were measured (“E-score (-0.5 to 0.5)”: median about -0.016, highest 2% from about 0.31 on). The entries come from a sample that favours the highest values as a whole.
# Target: Cst6 (UniProt P40535)
# Assay: PBM E-score (8-mer binding enrichment) (E-score (-0.5 to 0.5)); higher = stronger / more preferred TF binding
# Conditions: protein concentration: 200 nM; construct: GST-DNA-binding domain
# How it was run: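 GST-tagged yeast TFs (full-length or DNA-binding domain) were made by PURExpress in vitro transcription/translation and applied at about 100-200 nM to universal all-10-mer Agilent arrays. The arrays were made double-stranded by primer extension, on fresh or once-stripped slides. Bound protein was detected with fluorescent anti-GST, and scans were normalised with masliner. Each ungapped eight-base word, pooled with its reverse complement, received an E-score (modified Wilcoxon-Mann-Whitney statistic) from the Universal PBM Analysis Suite.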
# Sequence of UniProt P40535 (P40535 whole entry): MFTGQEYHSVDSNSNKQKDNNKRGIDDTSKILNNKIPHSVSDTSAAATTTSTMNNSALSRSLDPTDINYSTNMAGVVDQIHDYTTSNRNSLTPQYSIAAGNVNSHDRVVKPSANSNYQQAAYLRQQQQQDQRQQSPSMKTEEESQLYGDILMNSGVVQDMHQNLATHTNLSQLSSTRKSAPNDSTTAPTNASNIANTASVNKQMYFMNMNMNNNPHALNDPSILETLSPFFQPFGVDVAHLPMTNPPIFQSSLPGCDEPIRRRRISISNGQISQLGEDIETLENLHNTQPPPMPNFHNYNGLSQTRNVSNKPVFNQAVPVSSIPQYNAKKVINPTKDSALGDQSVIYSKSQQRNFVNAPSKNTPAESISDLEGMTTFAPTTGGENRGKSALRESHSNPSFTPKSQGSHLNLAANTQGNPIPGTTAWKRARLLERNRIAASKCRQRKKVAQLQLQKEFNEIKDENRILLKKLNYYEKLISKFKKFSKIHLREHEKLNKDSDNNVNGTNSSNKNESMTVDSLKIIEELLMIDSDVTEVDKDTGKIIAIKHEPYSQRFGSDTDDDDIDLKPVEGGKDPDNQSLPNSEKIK
row,Sequence,PBM E-score
1,AAATTATC,0.308
2,CTTATGTC,0.105
3,CCGCGCGA,0.255
4,ATGGATAC,-0.0649
5,ACGACGGA,0.0762
6,CCAAACCC,-0.126
7,CCACCTAA,-0.0425
8,CATAGACC,-0.13
9,AAAAGAGG,-0.121
10,CCTAATAA,0.00168
11,CTCAAAAC,0.175
12,AAGACGAG,-0.203
13,TCTTCACA,0.113
14,ACCGTCCA,-0.185
15,AAACGTAA,0.365
16,ACTACGTG,-0.0819
17,GATGAGAC,0.0611
18,AAAGCGCT,0.183
19,TAACTGTA,0.032
20,AGCTGCTG,-0.0369
21,CATGCGAA,0.111
22,ATGACTCC,0.0246
23,ATGACGCC,0.442
24,ACGGCTCC,0.256
25,AAATACAA,0.321

row,Sequence,PBM E-score
1,CATCGTCA,0.372
2,GGCCCTGA,-0.208
3,GCATCATA,0.339
4,AGTAATGA,0.247
5,ACGGCATA,0.245
6,CGGACATA,0.0467
7,CGTATGAG,0.133
8,ATATTACA,0.248
9,TCGAACCA,-0.0349
10,GGGTGCCA,-0.137
11,AGTCTCAA,-0.217
12,TAATGACA,0.347
13,ATCTCGTG,-0.0972
14,CGGCGCCC,0.143
15,ATAGATGC,-0.0272
16,AGACGCAA,0.0971
17,CATATTAA,0.234
18,CGAGCTCA,-0.0803
19,GGTTGCGA,-0.0447
20,GATTGCGC,0.0307
21,CGTCATAG,0.468
22,AGTGACGA,0.399
23,GCAGTCGC,-0.0904
24,TCGCGCCA,-0.0121
25,CAACGTTG,0.31

row,Sequence,PBM E-score
1,CTTACGCC,0.193
2,AATATGTG,0.25
3,ATCGGCTA,-0.138
4,GCCGCCGC,0.205
5,CCCATGAA,-0.00568
6,AGAAAATG,0.0622
7,AGTAATAA,0.302
8,TGCCAAAA,0.0693
9,ATACGCAA,0.283
10,CGTAATAG,0.318
11,CCGACGTA,0.0226
12,CTGACGCA,0.332
13,AAAACCGA,0.0246
14,AGTAATTA,0.175
15,GGTAATAC,0.111
16,AGCTTTAA,0.127
17,AATGCCGG,-0.0561
18,TACTGGCA,-0.0625
19,ATTACGAG,0.235
20,ACAAAAAC,0.104
21,CGATATAA,0.225
22,GCTGGCAA,-0.106
23,GCCATGAC,0.284
24,ACCGGGAG,-0.317
25,TCGCGTCA,0.369

row,Sequence,PBM E-score
1,GGGTACCC,-0.239
2,CAACGTAA,0.329
3,AGAGGATC,-0.18
4,ATATGTCC,0.121
5,ACCTTGTA,0.0757
6,AGACGTAC,-0.0375
7,CTCGGTTA,0.0295
8,AGGTCACC,0.0958
9,ACATCCAA,0.131
10,ATTCCGCG,0.129
11,GTGACGCA,0.471
12,ACAAAAAA,0.311
13,CAATGATC,0.095
14,AATTGGCG,0.198
15,CCGGCACG,-0.1
16,CATATATC,0.121
17,ATTCAGTA,0.164
18,CATGACCG,0.0772
19,CGACTAAC,-0.0525
20,CTTTAATA,0.201
21,ATATACAT,0.16
22,ATCAAATA,0.0992
23,CCGGATTC,-0.172
24,TCACGTAA,0.415
25,CTTATGAA,0.052

row,Sequence,PBM E-score
1,CACGTGCG,-0.038
2,CGTTCTTA,0.0793
3,ATGGCGTC,0.311
4,ACACACAG,0.107
5,CGTCAATC,0.337
6,CGGTGCAA,-0.202
7,AACGCGGC,0.261
8,CTCCCTGC,-0.218
9,GTCAGTGA,0.308
10,CACCCCGG,-0.19
11,ATCAAGGA,-0.0436
12,ATTGAGGG,-0.186
13,GGTCATCA,0.247
14,CGATGCAA,-0.0639
15,ACGTATAA,0.309
16,ATACCACG,0.128
17,CGACAACA,0.243
18,GTACATCA,0.275
19,AACAGAAC,0.032
20,ATGCATCA,0.372
21,GATCATGC,-0.137
22,CTATTTAA,-0.0505
23,TCTTGCCA,-0.0736
24,ACCCTTCG,-0.0964
25,ATACCATC,0.00666

row,Sequence,PBM E-score
1,GCAGTGAC,0.17
2,CTATCATC,0.0729
3,ATGCCACG,0.00475
4,AGCTAAAG,-0.0194
5,ATACGGCC,0.138
6,GGTGACGA,0.463
7,AATAAGAA,0.312
8,ACATAATC,0.267
9,CTGATGCA,0.0731
10,ACCACCGA,-0.145
11,GGGATGAC,0.221
12,CCGATGTA,-0.0196
13,GCATATAA,0.166
14,ACTAAAGC,0.0156
15,CTTACTGA,-0.0696
16,ACTATATC,0.128
17,AAAAATAA,0.292
18,ACTGACGA,0.201
19,ACGGTAAA,0.129
20,AAATTCGG,0.0235
21,ACGATGAT,0.206
22,CTTTCTGC,0.0175
23,CACTTACC,0.0685
24,ATAGTCGA,0.168
25,GATGATCC,0.00428

row,Sequence,PBM E-score
1,CCGCCGCA,0.0944
2,ACGTTTCT,-0.0531
3,ATAATTAA,0.322
4,CTTGCAGA,-0.138
5,ACAAGCGT,0.0465
6,CACAGTGC,-0.024
7,CTGATGAC,0.292
8,TAGTGCCA,-0.123
9,TAGTGATA,0.088
10,TCCACCAA,-0.117
11,AAGTCACC,0.188
12,AGAAAACG,0.168
13,AGTGACCA,-0.105
14,AAATCATA,0.275
15,GTAACCAC,-0.0805
16,ATTATTAC,0.339
17,CGCAGTAG,-0.101
18,ACTCTTGA,-0.103
19,GACGATGA,0.301
20,AATGATGC,0.347
21,AGGCCGTA,0.0502
22,ATATATAC,0.281
23,ACGCCGCC,0.124
24,AATTACAT,0.318
25,GAGATTAA,0.0823

row,Sequence,PBM E-score
1,ACACACAC,0.0991
2,GGACGAAC,-0.0196
3,GGCCCTCA,-0.266
4,ACGTAATC,0.484
5,TGTCAACA,0.184
6,GCAGGCAA,-0.0304
7,AGGTATGC,0.111
8,CTCAGTGA,0.0623
9,GTACGTCA,0.49
10,ACGTATAT,0.237
11,GCTATATA,0.167
12,CAATGACC,0.148
13,CTACGGCA,0.283
14,ACACTCCC,-0.177
15,GTCTCCAA,-0.00606
16,ATGACCTC,0.349
17,CGGCGCGC,0.242
18,AATACGCC,0.104
19,AAAATCGG,-0.00802
20,AATCTGAG,-0.0919
21,AAGTCTTG,-0.0973
22,CCTATGGC,-0.219
23,CCAGTGCA,-0.185
24,CACAGATG,0.0492
25,GGGGTAAA,0.0414

row,Sequence,PBM E-score
1,GGGGAAAA,-0.101
2,TTAGGCAA,-0.00879
3,CGTCAACA,0.407
4,AGGTCACG,0.0374
5,AAGCGTCG,-0.151
6,ATAATATA,0.358
7,TATTTAAA,0.308
8,TCGCGTAA,0.314
9,AGCCCCAC,-0.161
10,GAACGTCC,0.0008
11,AGGCGGTA,-0.225
12,CAAACGTC,0.137
13,ATTTCCAG,0.0306
14,CAACTGAC,0.0886
15,CCTGGGAA,-0.136
16,ACGTCACA,0.484
17,ACTACCCT,-0.111
18,ATCAAATG,0.0892
19,ACTCGCCA,-0.037
20,CGACGTAA,0.451
21,ATAAGGGC,0.0296
22,CTGGGACA,-0.219
23,AAATGGCG,0.142
24,ATTCACAC,0.134
25,AATTACGT,0.462

row,Sequence,PBM E-score
1,CTCACATC,0.0865
2,TCATATAA,0.305
3,CAACGTTA,0.119
4,AATATGTA,0.211
5,CTGTCATA,0.186
6,AACCACCA,0.00505
7,AGATGACA,0.283
8,AACGTCGG,-0.174
9,GGAGATCA,-0.0624
10,GATACGTA,0.332
11,AGGGGCTG,-0.271
12,AGAAAAGG,0.0591
13,AAGTAATC,0.179
14,AAGTCAGT,0.0407
15,GTACCAGA,-0.199
16,AATTATCA,0.356
17,GTACGTGA,0.108
18,AAACGTCC,-0.0706
19,ATTTTACG,0.316
20,AGTCTTCA,-0.0551
21,GACATCAA,0.327
22,CGGCACGC,0.0275
23,CCGGCGCC,0.14
24,AATCATCG,0.039
25,ACAGGGCG,0.0932

row,Sequence,PBM E-score
1,CCGTACCG,-0.0599
2,CCGTCATA,0.363
3,CAGTTGGC,-0.175
4,ACCGTCAG,-0.0719
5,AATGTAAA,0.258
6,GGGCGGGA,-0.0359
7,CTCATCGC,-0.0477
8,ATGACACA,0.349
9,AAACGGCG,0.369
10,AAGTGACA,0.357
11,AGGTCACA,-0.0345
12,CGTCGTCA,0.258
13,CAGGGAAG,-0.244
14,ACGGATTC,0.0332
15,CAATGATG,0.391
16,CTTCCCAC,0.0313
17,CGTTCTCC,-0.174
18,AGTTGCGA,0.0793
19,CAGATGAC,0.383
20,ATATGACA,0.304
21,AAATTCGC,0.211
22,AAACGCCA,0.18
23,ATTTGACA,0.173
24,CAGTGTGA,0.158
25,ATTTGTTC,0.332

row,Sequence,PBM E-score
1,CATACGAA,0.154
2,CGATTACC,-0.107
3,GTAGTGAC,0.332
4,GTCTTAAC,0.14
5,AATTACGG,0.183
6,ACGTTACC,0.179
7,ACGCCGTG,0.383
8,ACACGTAG,0.0917
9,CATCACCC,0.308
10,CGTCAAGC,0.0721
11,GTGACACA,0.322
12,ATCCATTG,0.0328
13,GCGCTCAA,-0.165
14,ACGACAGA,-0.00441
15,GCCGTGCC,0.308
16,ATACGTAA,0.463
17,CCTGTGGC,-0.117
18,ACGGGACG,-0.0627
19,AATTTCGG,0.127
20,CCATGACG,0.457
21,CCTTATGA,0.159
22,GGCGGGCA,-0.0394
23,GGCATCAA,0.0768
24,AAACGTCA,0.463
25,GACAGAAC,0.0521

row,Sequence,PBM E-score
1,TAGTACAA,-0.00017
2,ATCTAGGA,-0.0727
3,AGGGTGAC,0.345
4,CGCGCGGC,0.378
5,ATATAACG,0.267
6,ACCGTCGG,-0.194
7,CGTTTAAG,0.0111
8,ACATCAGA,0.16
9,CCAGTTCA,0.0369
10,CAGACAGC,-0.185
11,AAAATAAC,0.178
12,AATCCACC,-0.121
13,AGGATCAG,-0.266
14,AAACGTTG,-0.106
15,GTAACGTA,0.302
16,GCTCCGAA,-0.0443
17,AATACGGT,-0.0647
18,AAGTCACG,0.0378
19,AGCTATGA,0.101
20,AGACCTAC,-0.227
21,ACTCAAAC,0.158
22,AAGAGTGT,0.0413
23,ACACGGCA,0.282
24,ACGGTCAC,0.152
25,AATGTCAA,0.102

row,Sequence,PBM E-score
1,ACGTCATC,0.497
2,ACCCTGCT,-0.34
3,ACGTAAGG,0.347
4,CGTAATTC,0.309
5,GTGCGTGA,0.136
6,TGATGAAA,0.289
7,TAGCAGAA,0.107
8,CAACTTCG,0.0207
9,GTCATCTA,0.368
10,GGTGCGTA,-0.062
11,GTGCGTAA,0.192
12,CAAATGAC,0.248
13,ACGTCAAA,0.389
14,ATCGACGA,0.00463
15,CTCTACGC,-0.109
16,GGCCGTGA,0.14
17,ATTGATTA,0.308
18,GATTAATA,0.261
19,ATATTCGA,-0.111
20,TCACGCAA,0.375
21,AACTAATA,0.336
22,CGGAGATC,-0.205
